# An excerpt weighted towards active compounds, which were near 2.9% of everything screened.
# PLC-beta3 inh – PLC-beta3 (human) inhibition, primary screen; Q01970; inhibition, % at 12.2 µM; AID 720704; Purified PLC-beta3, fluorogenic substrate, fluorescence; actives 0.18% (n = 370,000); in the data active means inhibition above about 11%;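 further: 0% = median of compound wells on plate and 100% = full blocker control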
# proKLK7 act – activates the human kallikrein-7 zymogen; activation, % at 7 µM; AID 652039; purified proKLK7, EDANS-DABCYL substrate fluorescence; 100% is mature enzyme control, 0% vehicle; P49862; actives 0.9% (n = 370,000);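 active means activation above the mean of all tested compounds plus 3 SD, computed per campaign excluding outliers beyond control limits, cut at about 13% in these data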
# PLC-gamma1 inh – blocks human PLC-gamma1 enzyme activity; purified PLC-gamma1, fluorogenic substrate, fluorescence; P19174; inhibition, % at 12.2 µM; actives 0.84% (n = 370,000); in the data active means inhibition above about 9.5%
# ADAM10 inh – inhibits human ADAM10 | O14672 | recombinant ADAM10, EDANS/DABCYL FRET peptide cleavage, 3 h | inhibition, % at 7 µM | actives 0.62% (n = 370,000) | AID 720582;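 active means inhibition above a per-campaign cutoff equal to the mean of compounds falling between control-based bounds plus 3 SD, cut at about 20% in these data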;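 further: 0% = DMSO wells while the 100% control is not disclosed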
# ADAM17 inh – inhibits human ADAM17; actives 0.83% (n = 370,000); recombinant ADAM17, EDANS/DABCYL FRET peptide cleavage; AID 720648; inhibition, % at 6.95 µM;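 active means inhibition above the mean of compounds lying between control limits plus 3 SD, set per campaign, cut at about 8.5% in these data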;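 further: 0% = DMSO-only wells as the low control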
# Target sequence (P78536 215-824 limits assumed): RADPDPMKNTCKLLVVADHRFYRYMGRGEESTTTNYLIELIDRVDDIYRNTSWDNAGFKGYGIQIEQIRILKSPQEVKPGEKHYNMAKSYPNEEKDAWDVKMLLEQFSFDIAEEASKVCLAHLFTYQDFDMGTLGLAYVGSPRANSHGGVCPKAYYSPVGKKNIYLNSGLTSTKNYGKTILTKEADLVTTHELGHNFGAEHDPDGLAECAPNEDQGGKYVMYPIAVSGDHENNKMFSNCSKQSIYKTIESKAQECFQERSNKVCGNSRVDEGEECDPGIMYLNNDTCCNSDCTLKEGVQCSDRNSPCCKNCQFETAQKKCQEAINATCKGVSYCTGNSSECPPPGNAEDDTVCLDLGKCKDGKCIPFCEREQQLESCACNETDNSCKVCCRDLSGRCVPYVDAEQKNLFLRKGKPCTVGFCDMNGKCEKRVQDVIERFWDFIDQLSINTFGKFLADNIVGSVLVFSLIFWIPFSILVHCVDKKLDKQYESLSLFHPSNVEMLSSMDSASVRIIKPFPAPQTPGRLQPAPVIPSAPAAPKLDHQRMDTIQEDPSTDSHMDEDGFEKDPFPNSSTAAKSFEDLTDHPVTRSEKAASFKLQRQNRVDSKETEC
# proKLK7 act conf – proKLK7 activation, confirmation; shares compounds with proKLK7 act; purified proKLK7, EDANS-DABCYL substrate fluorescence; scaled: vehicle 0, mature enzyme 100; activation, % at 7 µM; actives 68% (n = 3,200); AID 686949;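 active means activation, as change over the incubation, above the mean of all tested compounds plus 3 SD, cut at about 13% in these data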
# EDANS-DABCYL int – optically interferes with EDANS-DABCYL signal, flagging KLK7 hits; AID 686952; EDANS-DABCYL substrate fluorescence interference, no enzyme, 4 h; solvent 0%, active enzyme control 100%; shares compounds with proKLK7 act; activation, % at 7 µM; actives 80% (n = 3,200);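 active means activation above the all-compound mean plus 3 SD, ignoring values outside control-based bounds, cut at about 4.8% in these data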;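 further: value is the 4 h activation minus the activation read at time zero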
# The depositor's hits bear a star; i = inactive; . = no result shown.
SMILES,PLC-beta3 inh,proKLK7 act,PLC-gamma1 inh,ADAM10 inh,ADAM17 inh,proKLK7 act conf,EDANS-DABCYL int
Cc1ccc(C)c(OCC(=O)NCC2COc3ccccc3O2)c1 (stereo not drawn),-11,-1,-6,-3,-2,.,.
COC(=O)CSc1ccccc1C(=O)OC,-7,55*,-9,-101,-30,84*,83*
CC(C)(C)c1ccc(S(=O)(=O)N2CCC(C(=O)N3CCN(C4CCCCC4)CC3)CC2)cc1,4,0,5,-1,1,.,.
CCOC(=O)CC1=C(C(=O)OCC)C(c2cccnc2)C(C#N)=C(N)O1 (stereo not drawn),-26,0,-21,-17,-8,.,.
CC(=O)c1ccc(-c2ccc(C(=O)NCC3CCCO3)o2)cc1 (stereo not drawn),-497,29*,-408,i,i,43*,45*
CCN(CC(=O)NC(C)(C)C)C(=O)CN1c2cccc3cccc(c23)S1(=O)=O,-298,15*,-209,-232,-79,0,2
CN1C(=O)c2cccc3c(S(=O)(=O)N(C)C)ccc1c23,i,49*,i,i,-219,66*,73*
COC(=O)[C@]12C[C@H](CC(=O)N3CCN(C(=O)c4ccco4)CC3)C(=O)N(Cc3ccccc3)C1=C[C@H](C(C)C)O[C@@H]2C1CC1,4,0,3,0,1,.,.
COCCCNC(=O)C[C@H]1C[C@H](C(=O)N2CCOCC2)[C@@]2(CCC3CCCC3)c3[nH]c4cc(-c5ccco5)ccc4c3CCN2C1=O,i,23*,-374,-391,-96,13*,18*
COCc1[nH]nc2c1C(c1cccc(C(F)(F)F)c1)N(c1ccccc1)C2=O (stereo not drawn),1,0,2,-8,-5,.,.
CC1CN(CC(=O)Nc2nc(-c3ccc(Cl)cc3)cs2)CC(C)O1 (stereo not drawn),-7,50*,2,6,-2,1,1
O=C(C(=O)N1CCC(CNS(=O)(=O)Cc2ccccc2)CC1)c1cccs1,1,0,4,3,-1,.,.
COc1ccc(OC)c(CCNC(=O)CCC(=O)N2CCOc3ccc(C)cc32)c1,3,0,0,-9,-2,.,.
S=C(NCc1cccnc1)Nc1ccc(Cl)c(Cl)c1,8,-1,1,18,6,.,.
CCC(=O)Oc1ccc2c(C)c(Cl)c(=O)oc2c1,i,40*,i,i,i,672*,655*
CCN(CC(=O)NCc1ccc(F)cc1)C(=O)/C=C/c1cc(OC)ccc1OC,i,69*,i,i,-361,60*,66*
CC(=O)Oc1ccc(N2C(=O)CCC2=O)cc1,3,1,3,-2,-2,.,.
Oc1ccccc1C=Nc1ccccc1-c1nc2ccccc2[nH]1,i,77*,i,i,i,-386,-354
CNc1ccccc1C(=O)OCC(=O)N(CCOC)c1c(N)n(CC(C)C)c(=O)[nH]c1=O,i,20*,i,i,-411,18*,16*
CC(OC(=O)c1ccc(NS(=O)(=O)c2ccc3[nH]c(=O)[nH]c3c2)cc1)C(=O)Nc1ccc(Cl)cc1 (stereo not drawn),2,-1,2,11,4,.,.
C[C@H]1COc2c3ccccc3nn21,-1,0,-2,0,0,.,.
COC(=O)C1=C(C)N(Cc2ccccc2C(F)(F)F)C(=NCc2ccc3c(c2)OCO3)NC1CCc1ccccc1 (stereo not drawn),-4,0,-2,-5,4,.,.
Cc1cc(C(=O)COC(=O)c2ccc3c(c2)OCO3)c(C)n1CC1CCCO1 (stereo not drawn),0,-1,0,0,-2,.,.
O[C@H](COc1ccc(Cl)cc1)CN1CCC(C(O)(c2ccccc2)c2ccccc2)CC1,0,1,1,7,2,.,.
Cn1c(=O)cc(OCCCC(=O)Nc2cc(-c3ccncc3)ccn2)c2ccccc21,0,.,0,-12,1,.,.
Cc1cc(N2CCCC2)nc2ccc(NC(=S)NCCCN3CCC(C)CC3)cc12,-139,15*,-129,-234,-55,34*,45*
O=C(c1cc(-c2ccco2)nc2ccccc12)N1CCN(Cc2ccccc2)CC1,-356,-8,-288,i,-205,.,.
CC(=O)Nc1cccc(NC(=O)CSc2ncc(C(=O)Nc3ccccc3)c(=O)n2C)c1,-12,100*,2,-17,-7,6,13*

# Screens as filed in PubChem BioAssay.
